The values that follow come from PubChem BioAssay.

One assay has as its target Albumin (Bos taurus) (UniProt P02769). The assay is described as follows: compounds binding labelled BSA control protein – biochemical, small-molecule microarray, Alexa647 label, 635/667 nm fluorescence, artefact control for SMM control protein annotation, profiling panel (AID 1118).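 Also: score merges 667 nm emission intensity and signal-to-noise per printed compound spot.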 To be noted: BSA-A647 binding, fluorescence 635 nm, higher = more signal.
The nature of assay [1]: probe aXIP binding to arrayed compounds – biochemical, NeuroSMM set, 635/667 nm fluorescence, primary screen (AID 1119).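 Also: probe is the protein aXip251-270 applied at 1 µg/mL to compound-printed slides; binding of probe to printed compounds measured as 667 nm fluorescence plus signal to noise.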 To be noted: small-molecule microarray, higher = more signal, called active from +8 up or from −8 down.
Assay [2] in a line: probe aNOTCH3 binding on compound microarray – biochemical, small-molecule microarray, 635/667 nm fluorescence, primary screen (AID 1120).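 Also: probe is a biotin-tagged antibody raised against NOTCH3 rather than NOTCH3 protein; score merges spot fluorescence near 667 nm with spot signal to noise.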 To be noted: higher = more signal.
A short description of assay [3]: probe aNOTCH2 binding on compound microarray – biochemical, small-molecule microarray, 635/667 nm fluorescence, primary screen (AID 1121).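 Also: score merges feature fluorescence read at 667 nm with its signal to noise.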 To be noted: higher = more signal.
Assay [4] concerns the target Carbonic anhydrase 2 (Homo sapiens) (UniProt P00918). As to the kind of experiment: compounds binding carbonic anhydrase 2 – biochemical, small-molecule microarray, Alexa647-labelled CAII, profiling panel (AID 1122). To be noted: CAII-A647 binding fluorescence, higher = more signal.
The nature of assay [5]: COS7 lysate on small-molecule microarray, probe aHis, 635 nm (AID 1123).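 Also: z-score combines 667nm fluorescence intensity with signal-to-noise per printed compound spot.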 To be noted: COS7 cell lysate, fluorescence, higher = more signal.
Assay [6] in a line: probe aLAP1 signal on lysate-treated microarray – cell lysate, small-molecule microarray, COS7 lysate, primary screen (AID 1124).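 Also: lysate comes from COS7 cells expressing LAP1 and is applied at 0.3 µg/mL; score merges spot fluorescence near 667 nm with signal-to-noise over triplicate slides.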 To be noted: probe aLAP1, fluorescence, higher = more signal.
Another assay relates to Sam68 (KHDRBS1). As to the kind of experiment: compounds binding KHDRBS1 protein – biochemical, small-molecule microarray, 635 nm fluorescence, primary screen (AID 1125).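 Also: score merges 667 nm channel intensity with signal to noise over triplicate slides.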 To be noted: higher = more signal.
Assay [7] deals with Chordin-like protein 2 (CHRDL2). As to the kind of experiment: compounds binding chordin-like 2 – biochemical, small-molecule microarray, 635 nm fluorescence, primary screen (AID 1126).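 Also: printed compound slides probed with Chrdl2 protein at 4 µg/mL for 1 h at 4 C; score merges 667 nm emission intensity with signal to noise over three replicate slides.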 To be noted: fluorescence 635 nm, higher = more signal.
Assay [8] has as its target Concanavalin-A (Canavalia ensiformis) (UniProt P02866). As to the kind of experiment: compounds binding concanavalin A lectin – biochemical, small-molecule microarray, Alexa647 label, 635 nm, artefact control for SMM control protein annotation, primary screen (AID 1127).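 Also: z combines 667 nm emission intensity with signal-to-noise across three replicate slides.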 To be noted: ConA-A647 binding fluorescence, higher = more signal.
The nature of assay [9]: compounds binding Alexa647 anti-His antibody – biochemical, small-molecule microarray, 635 nm fluorescence, artefact control for SMM control protein annotation, primary screen (AID 1128).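 Also: score merges feature fluorescence with signal-to-noise for each printed compound spot.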 To be noted: higher = more signal.
The subject of assay [10] is Human papillomavirus type 1a E7 protein (residues 1-88). The assay is described as follows: HPV1a E7 small-molecule binders, primary screen, biochemical, small-molecule microarray, residues 1-88, 635 nm (AID 1129). To be noted: small-molecule microarray binding, fluorescence 635 nm; higher = more signal.
The target in assay [11] is Focal adhesion kinase 1 (Homo sapiens) (UniProt Q05397). As to the kind of experiment: PTK2 protein binding on printed compound slides – biochemical, small-molecule microarray, 635/667 nm fluorescence, BSA, DTT, primary screen (AID 1130).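 Also: composite of spot emission at 667 nm and signal to noise over triplicate slides.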 To be noted: 635 nm fluorescence, higher = more signal.
Sequence of Focal adhesion kinase 1 (Homo sapiens) (Q05397 whole entry, looked up): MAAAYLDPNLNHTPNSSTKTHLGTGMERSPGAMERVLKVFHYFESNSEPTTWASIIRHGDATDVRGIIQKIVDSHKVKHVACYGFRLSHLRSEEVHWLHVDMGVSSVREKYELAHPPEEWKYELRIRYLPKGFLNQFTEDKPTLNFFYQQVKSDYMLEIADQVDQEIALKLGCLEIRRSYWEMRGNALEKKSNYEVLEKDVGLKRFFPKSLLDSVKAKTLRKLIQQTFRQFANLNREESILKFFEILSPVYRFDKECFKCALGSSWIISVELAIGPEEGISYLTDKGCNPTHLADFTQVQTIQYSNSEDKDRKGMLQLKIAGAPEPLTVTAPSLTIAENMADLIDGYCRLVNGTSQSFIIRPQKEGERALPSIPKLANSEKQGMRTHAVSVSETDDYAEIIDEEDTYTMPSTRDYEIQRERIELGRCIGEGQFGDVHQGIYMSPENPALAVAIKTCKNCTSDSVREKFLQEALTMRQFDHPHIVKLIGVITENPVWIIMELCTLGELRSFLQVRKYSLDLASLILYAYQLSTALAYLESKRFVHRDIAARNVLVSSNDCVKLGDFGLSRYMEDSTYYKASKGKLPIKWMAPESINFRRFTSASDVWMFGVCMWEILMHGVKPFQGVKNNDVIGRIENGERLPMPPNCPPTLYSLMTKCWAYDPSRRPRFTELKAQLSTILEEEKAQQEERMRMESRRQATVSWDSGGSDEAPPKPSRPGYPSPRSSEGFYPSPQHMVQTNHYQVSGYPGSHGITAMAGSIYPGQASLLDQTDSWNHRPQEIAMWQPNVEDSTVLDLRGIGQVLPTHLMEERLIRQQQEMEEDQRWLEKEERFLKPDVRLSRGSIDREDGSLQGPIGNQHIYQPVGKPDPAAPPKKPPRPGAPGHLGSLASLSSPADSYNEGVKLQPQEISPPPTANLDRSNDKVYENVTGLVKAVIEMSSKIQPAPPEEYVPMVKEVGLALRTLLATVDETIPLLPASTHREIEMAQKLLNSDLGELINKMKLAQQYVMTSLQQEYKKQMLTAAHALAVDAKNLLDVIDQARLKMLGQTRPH
Assay [12] has as its system Fibrinogen (Alexa647-labelled). The assay is described as follows: Alexa647-fibrinogen binding to printed small molecules – biochemical, small-molecule microarray, 635/667 nm fluorescence, artefact control for SMM control-protein annotation, profiling panel (AID 1131).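 Also: z-score merges 667 nm fluorescence with per-spot signal-to-noise over triplicate slides.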 To be noted: fibrinogen-A647 binding fluorescence, higher = more signal.
In assay [13] the target is Follistatin (Homo sapiens) (UniProt P19883). As to the kind of experiment: FST protein binding to printed compounds – biochemical, small-molecule microarray, 635/667 nm fluorescence, primary screen (AID 1132). To be noted: 635 nm fluorescence, higher = more signal.
Sequence of Follistatin (Homo sapiens) (P19883 whole entry, looked up): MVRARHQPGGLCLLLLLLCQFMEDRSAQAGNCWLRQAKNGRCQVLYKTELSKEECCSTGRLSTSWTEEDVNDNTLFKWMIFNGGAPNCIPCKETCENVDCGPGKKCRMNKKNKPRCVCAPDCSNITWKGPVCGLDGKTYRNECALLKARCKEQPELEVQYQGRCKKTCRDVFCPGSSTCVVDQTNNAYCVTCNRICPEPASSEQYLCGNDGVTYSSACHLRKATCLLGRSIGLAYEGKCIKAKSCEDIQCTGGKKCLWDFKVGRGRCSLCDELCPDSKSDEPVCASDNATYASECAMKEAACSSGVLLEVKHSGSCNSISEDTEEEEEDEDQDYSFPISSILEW
Assay [14] concerns the target Fibroblast growth factor 2 (Homo sapiens) (UniProt P09038). The assay is described as follows: basic fibroblast growth factor binding to printed compounds – biochemical, small-molecule microarray, 635/667 nm fluorescence, primary screen (AID 1133). To be noted: FGF2, fluorescence 635/667, higher = more signal.
Assay [15] is described as follows: JC-1 mitochondrial potential readout, lung cancer cells – cell-based, A549, JC-1 fluorescence, basal, 24 h, 100 nL, profiling panel (AID 1138).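 Also: A549 lung adenocarcinoma cells under basal conditions with no added stimulus; test concentration not given here.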 To be noted: higher = more signal.
For the next assay, the system named is Lefty1. The assay is described as follows: Lefty1 protein binding to printed compounds – biochemical, small-molecule microarray, 635/667 nm fluorescence, primary screen (AID 1139). To be noted: fluorescence 635/667, higher = more signal.
Assay [16] concerns wheat germ agglutinin (Triticum aestivum), Alexa647-labelled. The assay is described as follows: Alexa647-WGA lectin binding to printed small molecules – biochemical, small-molecule microarray, 635/667 nm fluorescence, artefact control for SMM control-protein annotation, profiling panel (AID 1140).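 Also: score merges 667 nm feature emission with signal to noise over triplicate slides.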 To be noted: WGA-A647 binding, 635 nm fluorescence, higher = more signal.
Assay [17] deals with Luciferin 4-monooxygenase (Photinus pyralis) (UniProt P08659). The assay is described as follows: inhibition of purified Photinus pyralis luciferase – biochemical, luminescence, purified enzyme, 2006 set, primary screen (AID 1141).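 Also: cell-free assay with purified firefly luciferase at 100 ng per well in PBS; test concentration not given here.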 To be noted: purified firefly luciferase, SteadyGlo luminescence, 30 min; higher = more signal, called active from +8 up or from −8 down.
Sequence of Luciferin 4-monooxygenase (Photinus pyralis) (P08659 whole entry, looked up): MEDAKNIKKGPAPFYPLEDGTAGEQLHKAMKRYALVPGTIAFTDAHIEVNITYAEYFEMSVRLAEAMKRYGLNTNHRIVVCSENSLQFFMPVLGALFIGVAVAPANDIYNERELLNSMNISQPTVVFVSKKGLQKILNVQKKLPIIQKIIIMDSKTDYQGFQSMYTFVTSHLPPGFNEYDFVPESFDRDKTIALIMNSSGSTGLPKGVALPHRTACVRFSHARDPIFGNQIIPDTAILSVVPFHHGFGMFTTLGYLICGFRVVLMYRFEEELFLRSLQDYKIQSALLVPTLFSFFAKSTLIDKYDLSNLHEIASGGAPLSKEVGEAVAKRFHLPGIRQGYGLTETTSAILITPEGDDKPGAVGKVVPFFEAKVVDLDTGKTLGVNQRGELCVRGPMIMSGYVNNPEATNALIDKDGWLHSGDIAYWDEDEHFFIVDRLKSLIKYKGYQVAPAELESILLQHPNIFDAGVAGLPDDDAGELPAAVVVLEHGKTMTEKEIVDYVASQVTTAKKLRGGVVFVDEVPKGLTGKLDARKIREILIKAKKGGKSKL

The source made the active and inactive calls.

Sequence of Concanavalin-A (Canavalia ensiformis) (P02866 whole entry, looked up): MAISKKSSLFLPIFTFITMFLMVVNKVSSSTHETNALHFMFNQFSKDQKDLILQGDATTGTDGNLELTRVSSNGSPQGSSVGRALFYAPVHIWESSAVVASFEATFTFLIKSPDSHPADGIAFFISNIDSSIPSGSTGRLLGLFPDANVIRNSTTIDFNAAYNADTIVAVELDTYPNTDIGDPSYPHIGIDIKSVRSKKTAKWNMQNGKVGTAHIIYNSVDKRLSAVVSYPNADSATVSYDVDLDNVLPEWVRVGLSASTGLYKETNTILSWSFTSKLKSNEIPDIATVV
Sequence of Fibroblast growth factor 2 (Homo sapiens) (P09038 whole entry, looked up): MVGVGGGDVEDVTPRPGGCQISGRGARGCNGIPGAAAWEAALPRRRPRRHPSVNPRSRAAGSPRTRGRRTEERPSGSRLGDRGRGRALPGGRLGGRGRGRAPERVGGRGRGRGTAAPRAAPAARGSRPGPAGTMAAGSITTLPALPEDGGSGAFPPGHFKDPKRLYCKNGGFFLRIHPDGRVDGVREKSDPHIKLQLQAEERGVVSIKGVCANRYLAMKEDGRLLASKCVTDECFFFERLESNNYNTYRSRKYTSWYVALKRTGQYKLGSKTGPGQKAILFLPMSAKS
Sequence of Albumin (Bos taurus) (P02769 whole entry, looked up): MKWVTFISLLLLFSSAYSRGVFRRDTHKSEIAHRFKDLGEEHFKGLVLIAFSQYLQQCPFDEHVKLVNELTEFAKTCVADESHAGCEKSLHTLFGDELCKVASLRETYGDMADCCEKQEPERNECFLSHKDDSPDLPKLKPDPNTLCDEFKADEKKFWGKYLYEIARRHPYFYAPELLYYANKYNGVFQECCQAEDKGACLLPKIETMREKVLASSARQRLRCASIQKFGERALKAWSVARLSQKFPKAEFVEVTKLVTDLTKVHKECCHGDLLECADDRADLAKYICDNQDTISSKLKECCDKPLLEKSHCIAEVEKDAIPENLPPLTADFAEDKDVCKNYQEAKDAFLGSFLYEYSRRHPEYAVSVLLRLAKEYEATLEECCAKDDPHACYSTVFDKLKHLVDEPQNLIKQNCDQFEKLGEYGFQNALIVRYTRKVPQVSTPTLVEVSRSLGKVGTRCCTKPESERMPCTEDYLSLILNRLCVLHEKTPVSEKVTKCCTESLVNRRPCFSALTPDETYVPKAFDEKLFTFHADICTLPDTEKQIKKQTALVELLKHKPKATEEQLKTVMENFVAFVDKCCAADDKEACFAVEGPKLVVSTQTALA

On to `C=CCN1C(=O)[C@@]2(O[C@@H](CCO)[C@H]([Si](C)(C)c3ccc(OC)cc3)[C@H]2C)c2cc(N3C(=O)COc4ccccc43)ccc21`, for which the composite z-score is 0.277 with Albumin (Bos taurus); -0.141 in assay [2]; -0.14 in assay [3]; 0.277 in assay [4]; 1.4 in assay [5]; 0.0661 in assay [6]. In addition, the composite z-score in the assay with Sam68 (KHDRBS1) is 1.29; in assay [7], -0.317; in assay [8], 0.973; in assay [9], 1.52; in assay [10], 1.02; in [11], 0.346. Moreover, the composite z-score is 0.578 in assay [12]; 0.25 in assay [13]; 0.27 in assay [14]; 0.0865 in the assay with Lefty1; 0.577 in assay [16]. Moreover, the composite Z-score in assay [1] was 0.69 (inactive). In addition, the z-score in assay [15] is -0.839; in assay [17], -0.401 (inactive).

For `OCCCc1cc[n+](Cc2cccc(OC(F)(F)F)c2)cc1`, the composite z-score was 0.589 in the assay with Albumin (Bos taurus); 0.147 in [2]; -0.101 in assay [3]; 0.842 in assay [4]; 2.02 in assay [5]; 0.348 in assay [6]. Also, the composite z-score in the assay with Sam68 (KHDRBS1) came to 1.28; in assay [7] it was 0.421; in [8], 1.09; in assay [9], 1.62; in assay [10] it was 1.01; in assay [11], 0.917. Further, the composite z-score in assay [12] is 0.315; in [13] it was 1.18; in assay [14] it was 0.58; in the assay on Lefty1 it was 0.714; in [16], 0.889. In assay [1], the composite Z-score is 0.755 (inactive). Further, the z-score is -0.672 in assay [15] and 1.14 (inactive) in assay [17].

Consider `NC(=O)[C@]1(Cc2ccccc2)N=C(c2ccc(OCCCO)cc2)O[C@@H]1c1ccccc1`, for which the composite z-score in the assay with Albumin (Bos taurus) was 0.532; in assay [2], 0.106; in assay [3], 0.0959; in [4] it was 0.865; in assay [5] it was 2.53; in assay [6], 0.583. For the same molecule, the composite z-score in the assay on Sam68 (KHDRBS1) is 0.827; in assay [7], -0.0464; in assay [8], 0.587; in assay [9] it was 1.15; in assay [10] it was 1.12; in assay [11] it was 0.246. The composite z-score was 0.977 in [12]; 0.368 in [13]; -0.555 in assay [14]; -0.524 with Lefty1; 1.05 in assay [16]. For the same molecule, the composite Z-score in [1] is 0.702 (inactive). Further, the values for the z-score in [15] and in assay [17] were -1.04 and -0.354 (inactive), respectively.

With `CO[C@H]1O[C@H](CO)[C@@H](OC(=O)Nc2ccc3c(c2)OCO3)[C@H](OC(=O)Nc2ccc3c(c2)OCO3)[C@H]1OC(=O)Nc1ccc2c(c1)OCO2`, the composite z-score was 0.733 with Albumin (Bos taurus); 0.307 in assay [2]; -0.0483 in [3]; 0.7 in [4]; 2.73 in assay [5]; 0.804 in assay [6]. The composite z-score with Sam68 (KHDRBS1) was 1.29; in assay [7] it was 0.138; in [8], 1.07; in [9], 2.47; in assay [10] it was 1.22; in assay [11], 0.0847. Also, the composite z-score in assay [12] is 0.86; in assay [13] it was 1.23; in assay [14], 0.506; in the assay on Lefty1 it was 0.683; in assay [16], 1.02. Also, the composite Z-score in [1] is 0.204 (inactive). Moreover, the z-score in assay [15] is -0.641; in assay [17] it was -5.43 (inactive).

Take `COC(=O)[C@@]1(Cc2ccc(OC)cc2)[C@H]2c3cc(C(=O)N4CCCC4)n(CCN4CCOCC4)c3C[C@H]2CN1C(=O)c1ccccc1`: the composite z-score turned out to be 1.06 with Albumin (Bos taurus); 1.72 in assay [2]; 1.05 in [3]; 0.87 in assay [4]; 3.42 in assay [5]; 0.94 in [6]. Besides, the composite z-score is 1.29 with Sam68 (KHDRBS1); 0.265 in [7]; 0.991 in assay [8]; 0.954 in assay [9]; 1.19 in assay [10]; 1.75 in [11]. Also, the composite z-score in assay [12] is 0.998; in [13], 0.193; in assay [14], -0.125; in the assay on Lefty1, -0.499; in assay [16], 0.76. Besides, in assay [1], the composite Z-score was 1.42 (inactive). In addition, the figures for the z-score in assay [15] and in assay [17] were 0.892 and 1.12 (inactive), respectively.
